Assay results from the supplement of paper PMC10732440.
± gives the standard deviation of the averaged measurements.

The compounds below were run on Caenorhabditis elegans N2 infected with Nematocida parisii ERTm1 (assay: progeny production relative to DMSO uninfected control; higher = more progeny despite microsporidia infection (inhibition of infection with low host toxicity)). Settings: infection time 6 days; 40 µM.
Experimental: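 Bleach-synchronised C. elegans N2 L1 larvae (100 per well) were grown in 96-well plates in K-medium with 5x E. coli OP50 and 15,000 N. parisii spores/uL, plus Pandemic Response Box compound at 100 uM or 40 uM (1% DMSO), for 6 days at 21 C with shaking. Worms were stained with Rose Bengal, scanned on a flatbed scanner and counted with WorMachine. Progeny production is given as % of the DMSO uninfected control (triplicate wells), so higher values mean the compound restores progeny despite infection.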

C(=C\c1nc2ccccc2[nH]1)/c1ccc2c(c1)OCO2 and O=C(Nc1ccc(F)cc1)c1nn(-c2ccccc2)c(=O)cc1Cl are within error of each other in progeny production: 7.35 ± 5.9% for the first, 5.87 ± 3.4% for the second.

CCNC(=O)Nc1cn2c(-c3ncc(CC)cn3)cc(-c3cccnc3)cc2n1 and CCc1nc2ccccn2c1C(=O)NCc1ccccc1 are within error of each other in progeny production: 3.09 ± 1.5% for the first, 6.11 ± 1.7% for the second.

O=P(O)(O)C(CCCc1cccc(Oc2ccccc2)c1)S(=O)(=O)O (stereo not given) and CCOc1ccc(C(=O)NCCc2ccccc2)cc1 are within error of each other in progeny production: 5.45 ± 0.36% for the first, 6.06 ± 3.1% for the second.

O=C(NN1C(=O)[C@@H]2[C@@H]3C=C[C@@H]([C@H]4C[C@@H]34)[C@@H]2C1=O)c1ccc(C(F)(F)F)cc1 and O=S(=O)(Nc1ccc(-n2cccc2)cc1)c1ccc(Cl)c(Cl)c1 are within error of each other in progeny production: 3.22 ± 1.3% for the first, 6.12 ± 3.2% for the second.

First: c1cc(CN2CCCNCCNCCCNCC2)ccc1CN1CCCNCCNCCCNCC1
Second: CN1CCN(Cc2ccc(-c3cnc4[nH]cc(-c5ccc6[nH]ccc6c5)c4c3)cc2)CC1
The progeny production of the first is lower: 2.33 ± 1% for the first, 9.2 ± 4.8% for the second.

COc1ccccc1NC(=O)c1ccccc1Sc1ccc([N+](=O)[O-])cc1 and NC(=O)c1cnc2ccc(S(=O)(=O)c3ccccc3)cc2c1Nc1ccc(O)cc1 are within error of each other in progeny production: 6.65 ± 3.2% for the first, 6.94 ± 3.1% for the second.

CC[C@H](CO)Nc1nc(NCc2ccccc2)c2ncn(C(C)C)c2n1 and CCOCc1nc2c(N)nc3ccccc3c2n1CC(C)(C)O are within error of each other in progeny production: 4.15 ± 1.7% for the first, 3.75 ± 1.7% for the second.

CC(Cc1ccccc1)C(=O)Nc1ccc(Cl)cc1C(=O)O (stereo not given) and Nc1nc(=O)c(Br)c(-c2ccccc2)[nH]1 are within error of each other in progeny production: 7.65 ± 4.2% for the first, 5.86 ± 5.3% for the second.

O=C1NC(=S)N/C1=C\c1cc(Br)cc(Br)c1O and O=C1CCC(N2C(=O)c3ccccc3C2=O)C(=O)N1 (stereo not given) are within error of each other in progeny production: 6.18 ± 0.84% for the first, 9.53 ± 5.1% for the second.

CC1CCc2c(N3CCC(O)CC3)c(F)cc3c(=O)c(C(=O)O)cn1c23 (stereo not given) and CC(C)Nc1ncnc2c1cnn2-c1ccc(Cl)cc1 are within error of each other in progeny production: 8.47 ± 4.4% for the first, 8.31 ± 1.1% for the second.

Same assay, conditions: infection time 6 days; 100 µM

C(=C\c1nc2ccccc2[nH]1)/c1ccc2c(c1)OCO2 and O=C(Nc1ccc(F)cc1)c1nn(-c2ccccc2)c(=O)cc1Cl are within error of each other in progeny production: 16.6 ± 18% for the first, 14 ± 9.4% for the second.

CCNC(=O)Nc1cn2c(-c3ncc(CC)cn3)cc(-c3cccnc3)cc2n1 and CCc1nc2ccccn2c1C(=O)NCc1ccccc1 are within error of each other in progeny production: 6.08 ± 4.7% for the first, 12.8 ± 11% for the second.

O=P(O)(O)C(CCCc1cccc(Oc2ccccc2)c1)S(=O)(=O)O (stereo not given) and CCOc1ccc(C(=O)NCCc2ccccc2)cc1 are within error of each other in progeny production: 8.22 ± 4.1% for the first, 6.07 ± 3% for the second.

O=C(NN1C(=O)[C@@H]2[C@@H]3C=C[C@@H]([C@H]4C[C@@H]34)[C@@H]2C1=O)c1ccc(C(F)(F)F)cc1 and O=S(=O)(Nc1ccc(-n2cccc2)cc1)c1ccc(Cl)c(Cl)c1 are within error of each other in progeny production: 9.48 ± 4% for the first, 35.7 ± 29% for the second.

c1cc(CN2CCCNCCNCCCNCC2)ccc1CN1CCCNCCNCCCNCC1 and CN1CCN(Cc2ccc(-c3cnc4[nH]cc(-c5ccc6[nH]ccc6c5)c4c3)cc2)CC1 are within error of each other in progeny production: 9.51 ± 8.6% for the first, 14.6 ± 5.6% for the second.

COc1ccccc1NC(=O)c1ccccc1Sc1ccc([N+](=O)[O-])cc1 and NC(=O)c1cnc2ccc(S(=O)(=O)c3ccccc3)cc2c1Nc1ccc(O)cc1 are within error of each other in progeny production: 14.7 ± 2.9% for the first, 17.7 ± 11% for the second.

CC[C@H](CO)Nc1nc(NCc2ccccc2)c2ncn(C(C)C)c2n1 and CCOCc1nc2c(N)nc3ccccc3c2n1CC(C)(C)O are within error of each other in progeny production: 13.5 ± 9.8% for the first, 14.8 ± 5.8% for the second.

CC(Cc1ccccc1)C(=O)Nc1ccc(Cl)cc1C(=O)O (stereo not given) and Nc1nc(=O)c(Br)c(-c2ccccc2)[nH]1 are within error of each other in progeny production: 14.4 ± 0.88% for the first, 9.38 ± 7.4% for the second.

O=C1NC(=S)N/C1=C\c1cc(Br)cc(Br)c1O and O=C1CCC(N2C(=O)c3ccccc3C2=O)C(=O)N1 (stereo not given) are within error of each other in progeny production: 10.2 ± 8.1% for the first, 13.3 ± 8.9% for the second.

Compared with CC1CCc2c(N3CCC(O)CC3)c(F)cc3c(=O)c(C(=O)O)cn1c23 (stereo not given), CC(C)Nc1ncnc2c1cnn2-c1ccc(Cl)cc1 is lower in progeny production: 11 ± 2.9% for the first, 4.15 ± 2.5% for the second.
